Inconclusive results are not listed. Values without a mark were called inactive. The call rests on the fitted dose curve; in most records, active means well fitted cell-killing curve with a large enough effect; inconclusive means small, poorly fitted or top-dose-only effect; inactive means flat fitted curve, though single readings scatter.
assay: MultiTox-Fluor Cytotoxicity Assay - LYMP1-001 - Live Cells (AID 947); conditions: LYMP1-001 lymphoblastoid cells, live-cell protease fluorescence viability; series mostly up to 92.2 µM; activity change, negative = cytotoxicity: at the top concentration;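 further: 0% = DMSO only and full inhibition = tetraoctylammonium bromide control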
Source text: NIH Chemical Genomics Center [NCGC]
NIH Molecular Libraries Screening Centers Network [MLSCN]
National Institutes of Environmental Health Sciences [NIEHS]
National Toxicology Program [NTP]
We have developed a 1536-well cell-based assay for quantitative high throughput screening (qHTS) against a number of cell lines to determine in vitro cytotoxicity of small molecules. This particular assay uses a human lymphoblastoid cell line (LYMP1-001) purchased from Coriell Institute.
NCGC Assay Protocol Summary:
The MultiTox-Fluor Cytotoxicity Assay (Promega) is a homogeneous method to simultaneously measure the relative number of live and dead cells in culture by detecting changes in cell membrane integrity. There are two fluorogenic peptide substrates in the assay reagent. Viable cells are determined when the cell-permeant substrate (GF-AFC) enters the cell and is cleaved by protease from live cells resulting in liberated fluorophore. This live-cell protease activity restricted to viable cells is proportional to cell number. The dead cells are determined by using fluorogenic cell-impermeant peptide substrate (bis-AAF-R110) which cleaved by dead cell proteases leaking from damaged cell membrane.
Using the MultiTox-Fluor Cytotoxicity Assay, the relative number of live cells was measured in the lymphoblastoid cell line with complete culture medium following compound treatment for 16 hours. The assay was performed in opaque black Kalypsys 1536-well plates. In the screen, tetraoctylammonium bromide was used as positive control. Library compounds were measured for their ability to cause acute toxicity in the cell line, as reflected by a decrease in live cell protease activity, in a concentration-dependent manner. […] AC50 values were determined from concentration-response data modeled with the standard Hill equation.
qHTS protocol for MultiTox-Fluor Cytotoxicity assay
[Step] [Parameter] [Value] [Description]
1. Reagent; 5 uL; 2500 lymphoblastoid cells/well
2. Time; 5 hr; 37 C incubation
4. Controls; 23 nL; Tetraoctylammonium bromide 6.4pM to 92 uM
5. Time; 16 hr; 37 C incubation
6. Reagent; 5 uL; MuliTox-Fluor Assay reagent
7. Time; 60 min; Room Temperature
8. Detection; live-cell fluorescence (Ex/Em=405/510); EnVision plate reader
Keywords: cell viability, cytotoxicity, lymphoblastoid cell line, fluorescence, NTPHTS, NTPHTS_NCGC, NIEHS, EPA, DSSTox, MLSMR, MLSCN, NIH Roadmap, qHTS, NCGC

| Compound | activity change, negative = cytotoxicity [%] |
| --- | --- |
| Oc1cccc(Cl)c1 | 6.77 |
| Cc1coc2c1CCC(C)C2 (stereo not given) | -6.22 |
| COC(=O)Nc1nc2ccccc2[nH]1 | -20 |
| O=[N+]([O-])c1cccc(CCl)c1 | -13.9 |
| O=Cc1ccc2c(c1)OCO2 | -2.82 |
| Cl/C=C/CCl | 16.4 |
| C=C(Cl)CCl | -6.16 |
| Nc1cc(Cl)ccc1Cl | 9.51 |
| N#C/C=C/C#N | 14.5 |
| COc1ccccc1N | 0.802 |
| CN(C)C(=O)Nc1cccc(C(F)(F)F)c1 | -10.6 |
| N#CCCC#N | 1.91 |
| CCCCC#N | 7.36 |
| CCC/C=N/O | 14.7 |
| Nc1ncc([N+](=O)[O-])s1 | -6.41 |
| CC12CC1(C)C(=O)N(c1cc(Cl)cc(Cl)c1)C2=O (stereo not given) | 9.82 |
| C=CC(=O)OCC(C)C | -11.5 |
| Oc1c(Cl)cccc1Cl | -20.1 |
| C=CCO | -3.04 |
| Cc1cc(-c2cc(C)c(N)c(C)c2)cc(C)c1N | 7.07 |

| Compound | activity change, negative = cytotoxicity [%] |
| --- | --- |
| CC(C)OC(=O)Cc1ccccc1 | -4.36 |
| ClC(Cl)C(Cl)Cl | 6.55 |
| Clc1ccc(C(c2ccccc2Cl)C(Cl)(Cl)Cl)cc1 (stereo not given) | 9.75 |
| CC(C)CON=O | -1.21 |
| O=C(O)c1cc(Cl)ccc1Cl | -4.41 |
| Brc1ccc(Oc2ccc(Br)cc2Br)c(Br)c1 | 12.4 |
| Oc1cc(Cl)ccc1Cl | -3.86 |
| COc1ccc(C=O)cc1 | 2.81 |
| COC(=O)c1ccccc1N | 10.8 |
| NNC(N)=S | 1.64 |
| Nc1cccc2ccccc12 | -20.9 |
| Nc1cc(Cl)cc(C(=O)O)c1Cl | 2.45 |
| Oc1cc(Cl)cc(Cl)c1 | 5.4 |
| CCN(N=O)C(N)=O | 5.14 |
| Cc1ccc([N+](=O)[O-])cc1 | 7.68 |
| O=C(O)C(Cl)Br (stereo not given) | -10.5 |
| N#CCCCCC#N | -12 |
| BrC(Br)Br | -18.7 |
| C1CC2OC2CC1C1CO1 (stereo not given) | 8.26 |
| O=[N+]([O-])CCO | 6.54 |

Source: PubChem BioAssay (NCATS)
